The text below walks through data of PubChem BioAssay (Tox21).

Each structure is given as a SMILES string. Records with an inconclusive call do not appear. A call without a number means that no potency is given here. The source made the active and inactive calls. Unless noted, the call rests on the fitted dose curve; in most records, active means well fitted cell-killing curve with a large enough effect in the repeat runs; inconclusive means weak or mixed curves, or effect the other way; inactive means flat fitted curve, though single readings scatter.

System in the first assay: not listed separately
The assay can be described thus: qHTS assay to identify small molecule agonists of the estrogen receptor beta (ER-beta) signaling pathway - cell viability counter screen (AID 1259380). Further: nearly all actives have a fitted effect of over 30% in size. Further: potency means the concentration at half of the fitted maximal effect. The following applies: ER-beta-bla HEK293T viability, CellTiter-Glo luminescence, 16 h; series mostly up to 92.4 µM. An outline of the steps:
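Compounds dissolved in DMSO were pin-transferred onto ER-beta-UAS-bla HEK293T cells that had settled 6 hr, and exposure ran 16 hr at 37C. Following the reporter read, CellTiter-Glo luminescence after 30 min at room temperature indicated cytotoxicity.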
A general note: Quantitative high-throughput screening tests each substance at several concentrations.
For `Nc1nc(Cl)nc2c1ncn2[C@H]1C[C@H](O)[C@@H](CO)O1`, the Potency result is “inactive”. Turning to `CCCCOC(=O)CC#N`, the Potency result was “inactive”. Same read-out and setting: with `CC1(COc2ccc(CC3SC(=O)NC3=O)cc2)CCCCC1` (stereo not given) the figure was 10.6 µM (active); with `Cc1c(Nc2ncccc2C(=O)O)cccc1C(F)(F)F`, 8.41 µM (active). On the same count and under the same terms, then `CC(C)C/C=C(\C=O)c1ccccc1`, with “inactive”; and `CC/C=C\CCO`, with “inactive”.

As for `CCCCCCCCCCCCCCCCN`, the Potency entry is “inactive”. With `O=C(OCCCCCOC(=O)c1ccccc1)c1ccccc1`, the Potency result was “inactive”. `C=CC(C)CCC=C(C)C` (stereo not given): the Potency result is “inactive”. For the compound `O=[N+]([O-])c1cccc(I)c1`, the Potency result is “inactive”. On the same count and under the same terms, then `CC(CC(C#N)(c1ccccc1)C(C)C)N(C)C` (stereo not given), with “inactive”. As to `Nc1ccc(-c2ccc(F)cc2)cc1`, the Potency result was “inactive”. `CCCC(=O)OCCC(C)C`: the Potency result was “inactive”. The same measure, in the same setting: with `CC(C)NC(=O)c1ccccc1N` the entry was “inactive”; with `NC(=O)c1ccccc1C(N)=O`, 61.4 µM (active). On to `CCc1ccc2c(c1)C(=O)c1ccccc1C2=O`, for which the Potency entry is “inactive”.

For `CC(C)C[C@H](NC(=O)[C@H](Cc1ccccc1)NC(=O)c1cnccn1)B(O)O`, the Potency is 4.22 µM (active). Same read-out and setting: then `CC(C)(C(=O)O)c1ccc(C(O)CCCN2CCC(C(O)(c3ccccc3)c3ccccc3)CC2)cc1` (stereo not given), with “inactive”. On the same count and under the same terms, then `CCCc1ccc(OC)cc1`, with “inactive”; and `O=Cc1ccc([N+](=O)[O-])cc1`, with “inactive”. Regarding `O=C1CCCN1CCO`, the Potency is 43.3 µM (active). On the same count and under the same terms, then `O=C(Cl)c1ccc(F)c(Cl)c1`, with “inactive”. Still for that read-out and setting: with `O=C(O)CCc1nc2ccccc2[nH]1` the entry was “inactive”. The same measure, in the same setting: with `Nc1cccc2c(=O)[nH][nH]c(=O)c12` the figure was 24.5 µM (active); with `CCC(C(=O)O)c1ccc(N2Cc3ccccc3C2=O)cc1` (stereo not given), “inactive”; with `O=C(C1CCCCC1)N1CC(=O)N2CCCc3ccccc3C2C1` (stereo not given), “inactive”. Take `N#CCCCC(C#N)CCC#N` (stereo not given): the Potency entry is “inactive”. Same read-out and setting: then `O=C(O)c1cccc(C(=O)O)c1C(=O)O`, with 13.8 µM (active); and `CCCCCO`, with “inactive”. The same measure, in the same setting: then `C[C@H](N)C(=O)N[C@@H](C)C(=O)NC1[C@H]2CN(c3nc4c(cc3F)c(=O)c(C(=O)O)cn4-c3ccc(F)cc3F)C[C@@H]12` (stereo not given in full), with “inactive”; and `CS(C)=O`, with “inactive”; and `CC(CCl)OC(C)CCl` (stereo not given), with “inactive”.

In a further assay the target is Androgen receptor (Homo sapiens) (UniProt P10275). Description: qHTS assay to identify small molecule agonists of the androgen receptor (AR) signaling pathway in the presence of an antagonist (AID 1259381; calls by dose curve; further: nearly all actives have a fitted effect of over 15% in size). The following applies: MDA-kb2 MMTV-luciferase, AR agonist + nilutamide, 16 h; series mostly up to 92.4 µM. In a few lines: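 Plated MDA-kb2 cells (3,000/well) were pre-incubated 5hr, given nilutamide (3.0uM final) or buffer, then dosed with compounds in DMSO at 15 concentrations. Luciferase activity was quantified by luminescence after 16hr at 37C.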
Androgen receptor (Homo sapiens), sequence (P10275 whole entry, looked up): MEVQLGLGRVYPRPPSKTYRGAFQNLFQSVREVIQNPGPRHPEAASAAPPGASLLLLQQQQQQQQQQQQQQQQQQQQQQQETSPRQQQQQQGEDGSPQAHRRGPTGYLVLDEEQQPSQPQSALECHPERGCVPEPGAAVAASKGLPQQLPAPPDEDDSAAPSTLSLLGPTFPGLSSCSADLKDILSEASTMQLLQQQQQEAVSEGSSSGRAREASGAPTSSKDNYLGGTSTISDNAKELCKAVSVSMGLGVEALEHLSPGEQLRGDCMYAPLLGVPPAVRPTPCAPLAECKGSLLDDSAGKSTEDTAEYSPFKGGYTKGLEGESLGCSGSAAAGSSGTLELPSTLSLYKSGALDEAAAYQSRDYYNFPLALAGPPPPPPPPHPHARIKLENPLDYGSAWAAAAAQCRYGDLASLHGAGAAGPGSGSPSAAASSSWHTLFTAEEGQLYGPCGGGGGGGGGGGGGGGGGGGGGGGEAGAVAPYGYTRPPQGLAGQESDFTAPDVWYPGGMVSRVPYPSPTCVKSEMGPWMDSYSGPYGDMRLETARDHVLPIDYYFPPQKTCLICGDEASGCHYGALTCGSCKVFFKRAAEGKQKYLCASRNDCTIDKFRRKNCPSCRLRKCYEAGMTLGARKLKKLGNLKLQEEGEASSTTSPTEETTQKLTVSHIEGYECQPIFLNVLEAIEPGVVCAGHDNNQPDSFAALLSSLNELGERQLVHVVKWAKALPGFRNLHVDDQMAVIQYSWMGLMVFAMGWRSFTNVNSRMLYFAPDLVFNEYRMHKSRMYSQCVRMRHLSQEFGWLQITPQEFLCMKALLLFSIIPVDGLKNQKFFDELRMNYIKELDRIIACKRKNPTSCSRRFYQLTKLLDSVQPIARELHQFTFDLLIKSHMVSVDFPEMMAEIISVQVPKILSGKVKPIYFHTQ
Take `Cc1cc(SC2=C(O)C[C@@](CCc3ccc(N)cc3)(C(C)C)OC2=O)c(C(C)(C)C)cc1CO`: the Potency result was “inactive”. `CC(CC(C#N)(c1ccccc1)C(C)C)N(C)C` (stereo not given): the Potency result was “inactive”. Still for that read-out and setting: with `CCCC(=O)OCCC(C)C` the entry was “inactive”; with `Cc1ccc(NC(=O)c2ccc(CN3CCN(C)CC3)cc2)cc1Nc1nccc(-c2cccnc2)n1`, “inactive”. Same read-out and setting: with `NC(=O)c1ccccc1C(N)=O` the entry was “inactive”; with `COC(=O)Cc1cccc2ccccc12`, “inactive”; with `CCCc1ccc(OC)cc1`, “inactive”. With `CCC(C(=O)O)c1ccc(N2Cc3ccccc3C2=O)cc1` (stereo not given), the Potency entry is “inactive”. On to `O=C(C1CCCCC1)N1CC(=O)N2CCCc3ccccc3C2C1` (stereo not given), for which the Potency entry was “inactive”. For the compound `O=C(O)c1cccc(C(=O)O)c1C(=O)O`, the Potency entry was “inactive”. Still for that read-out and setting: with `O=C(OCCN1CCOCC1)c1cccnc1Nc1cccc(C(F)(F)F)c1` the entry was “inactive”; with `C[C@H](N)C(=O)N[C@@H](C)C(=O)NC1[C@H]2CN(c3nc4c(cc3F)c(=O)c(C(=O)O)cn4-c3ccc(F)cc3F)C[C@@H]12` (stereo not given in full), “inactive”; with `O=c1[nH][nH]c2ccccc12`, “inactive”.
